# Data from PubChem BioAssay (NCATS).
# Results filed as inconclusive are left out. A call without a number means that no potency is given here. The source made the active and inactive calls. Unless noted, the call rests on the fitted dose curve; in most records, active means well fitted curve in the direction sought with a large enough effect; inconclusive means small, poorly fitted or top-dose-only effect, or another doubt; inactive means no such curve, though single readings can be large; an effect the other way counts as inactive or inconclusive.
# Assays:
# [1] = biological target: Calcium and integrin-binding protein 1 (Homo sapiens) (UniProt Q99828); test: Primary qHTS for Identification of Calcium Integrin Binding Protein 1 (CIB1) Competitor (AID 1508620); conditions: CIB1-GST / FITC-alphaIIb peptide fluorescence polarization; series mostly up to 114 µM;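 further: GST tagged CIB1 binding a fluorescein labelled alphaIIb integrin peptide tracer; top concentration of the series differs between compounds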
# Sequence of Calcium and integrin-binding protein 1 (Homo sapiens) (Q99828 whole entry, looked up): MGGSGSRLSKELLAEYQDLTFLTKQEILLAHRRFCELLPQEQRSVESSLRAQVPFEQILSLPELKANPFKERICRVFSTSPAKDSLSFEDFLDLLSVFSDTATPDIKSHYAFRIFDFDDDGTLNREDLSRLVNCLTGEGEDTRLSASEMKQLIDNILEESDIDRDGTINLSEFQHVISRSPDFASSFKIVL
# Outline: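 CIB1-GST (1 uM final) and compound incubated 15 min at room temperature before adding FITC-alphaIIb peptide tracer (100 nM final). Competition for binding read by fluorescence polarization (ex 480, em 540) after another 15 min at room temperature.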
# [2] = A High-Content qHTS Against Drug Library for the Identification of Small Molecules that Inhibit DYT1 Early Onset Primary Dystonia-Associated Cell Pathology (AID 1645839; calls by dose curve); conditions: HEK293 Flp-In EGFP-delE TorsinA, punctate imaging, 48 h; series mostly up to 46.1 µM
# Outline: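 In this high-content image screen, delE TorsinA mislocalization in inducible Flp-In 293 cells is scored as %pathology, with cell count serving as the counterscreen. Compound exposure lasts 48 h under tetracycline induction in reduced-serum medium.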
# [3] = biological target: Cytochrome P450 2D6 (Homo sapiens) (UniProt P10635); test: Cytochrome P450 family 2 subfamily D member 6 (CYP2D6) small molecule antagonists: luciferase biochemical (cell-free) qHTS assay (AID 1645840; active means well fitted curve in the direction sought with a large enough effect in the repeat runs; an effect the other way counts as inactive or inconclusive; further: nearly all actives have a fitted effect of over 55% in size; further: potency means the concentration at half of the fitted maximal effect); conditions: P450-Glo CYP2D6 enzyme, luciferin luminescence, 1 h; series mostly up to 57.4 µM
# Sequence of Cytochrome P450 2D6 (Homo sapiens) (P10635 whole entry, looked up): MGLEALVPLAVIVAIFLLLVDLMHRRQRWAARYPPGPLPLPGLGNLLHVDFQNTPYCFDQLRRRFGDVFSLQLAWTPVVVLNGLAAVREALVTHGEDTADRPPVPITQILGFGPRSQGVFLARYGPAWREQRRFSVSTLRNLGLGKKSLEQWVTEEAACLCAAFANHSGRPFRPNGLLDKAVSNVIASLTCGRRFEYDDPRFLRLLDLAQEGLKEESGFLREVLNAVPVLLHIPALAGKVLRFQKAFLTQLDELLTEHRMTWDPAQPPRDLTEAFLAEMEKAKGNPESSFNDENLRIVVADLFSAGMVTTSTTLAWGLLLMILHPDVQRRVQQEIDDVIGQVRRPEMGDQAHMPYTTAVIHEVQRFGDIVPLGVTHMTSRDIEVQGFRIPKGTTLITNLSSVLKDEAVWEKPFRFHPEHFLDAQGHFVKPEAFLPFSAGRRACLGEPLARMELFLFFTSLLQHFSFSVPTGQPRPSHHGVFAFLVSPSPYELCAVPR
# Outline: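 P450-Glo luminescent screen: recombinant CYP2D6 enzyme–proluciferin substrate mix preincubated with compound 10 min at room temperature, then NADPH regeneration added for 1 h at room temperature. Detection reagent added for 20 min; luciferin light read as relative luminescence units.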
# [4] = Primary qHTS for small molecule stabilizers of the endoplasmic reticulum resident proteome: Secreted ER Calcium Modulated Protein (SERCaMP) assay (AID 1508630); conditions: SH-SY5Y GLuc-SERCaMP (Gaussia luciferase released on ER calcium loss) secretion, thapsigargin, luminescence; series mostly up to 38.4 µM
# Outline: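 GLuc-SERCaMP-expressing SH-SY5Y cells, pretreated 16 h with compound, are challenged with thapsigargin to empty ER calcium stores; after 4 h, coelenterazine is added directly to the medium and luminescence is imaged.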
# [5] = biological target: Cytochrome P450 3A4 (Homo sapiens) (UniProt P08684); test: Cytochrome P450 family 3 subfamily A member 4 (CYP3A4) small molecule antagonists: luciferase qHTS assay (AID 1645841; active means well fitted curve in the direction sought with a large enough effect in the repeat runs; an effect the other way counts as inactive or inconclusive; further: nearly all actives have a fitted effect of over 45% in size); conditions: P450-Glo CYP3A4 enzyme assay, luciferin luminescence; series mostly up to 57.4 µM
# Sequence of Cytochrome P450 3A4 (Homo sapiens) (P08684 whole entry, looked up): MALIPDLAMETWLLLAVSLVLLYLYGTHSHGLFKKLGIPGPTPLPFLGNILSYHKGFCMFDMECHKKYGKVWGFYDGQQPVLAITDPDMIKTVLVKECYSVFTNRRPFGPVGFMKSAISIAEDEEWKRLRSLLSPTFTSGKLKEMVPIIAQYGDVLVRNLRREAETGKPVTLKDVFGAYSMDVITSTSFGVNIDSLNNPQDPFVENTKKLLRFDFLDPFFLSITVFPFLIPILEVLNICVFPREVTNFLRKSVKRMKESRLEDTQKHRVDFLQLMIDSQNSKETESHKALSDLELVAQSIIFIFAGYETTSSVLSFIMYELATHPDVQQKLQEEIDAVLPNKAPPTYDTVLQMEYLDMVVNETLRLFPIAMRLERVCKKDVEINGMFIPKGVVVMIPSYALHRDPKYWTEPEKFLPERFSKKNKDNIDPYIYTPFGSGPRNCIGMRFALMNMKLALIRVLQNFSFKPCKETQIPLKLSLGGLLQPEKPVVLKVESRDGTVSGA
# Outline: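 Luminescent CYP3A4 activity readout: compounds plus enzyme-substrate mix 10 min at room temperature, reaction started with NADPH regenerating system for 1 h, stopped with detection reagent, read after 20 min. Ketoconazole served as control.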
smiles,measurement,setting,value
NC(=O)c1ncn([C@@H]2O[C@H](CO)[C@@H](O)[C@H]2O)c1N,outcome,[1],inactive
same,Potency,[2],inactive
same,Potency,[3],inactive
COc1ccc2cc1Oc1ccc(cc1)C[C@H]1c3c(cc4c(c3Oc3cc5c(cc3OC)CCN(C)[C@@H]5C2)OCO4)CCN1C,outcome,[1],inactive
same,Potency,[4],inactive
same,Potency,[3],17.4 µM (active)
Cc1cc2c(cc1S(N)(=O)=O)S(=O)(=O)CCC2,outcome,[5],inactive
[Cl][In]([Cl])[Cl],outcome,[5],inactive
